Assay outcomes as filed in PubChem.
In the library only some 19% were active in any assay of this set; here they are far more common.
DT40 TDP1 no CPT = qHTS for Inhibitors of human tyrosyl-DNA phosphodiesterase 1 (TDP1): qHTS in cells in absence of CPT. 15% of 420,000 active. Potency, µM (doses to about 46.2 µM), for the others: at the top dose activity change, negative = growth inhibition, hits mostly inhibitors. DT40 Tdp1-/- hTDP1 cells, no CPT, ATP luminescence, 48 h; also: nearly all actives have a fitted effect of over 55% in size
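Growth kinetics read by CellTiter-Glo luminescence after ≥48 hr at 37 °C. Cells: DT40 Tdp1-/- stably carrying human TDP1, 400 per well, compound exposure in the absence of CPT (DMSO vehicle).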
TDP1 cell CPT = DT40-hTDP1 cell growth loss with CPT; chicken DT40 Tdp1-/-;hTDP1 cells + 20 nM CPT, ATP luminescence, 48 h; Potency, µM (series often up to 46.2 µM), inactives show top-dose activity change, negative = growth inhibition, usual class: inhibitors; 12% of 420,000 active; also: nearly all actives have a fitted effect of over 55% in size
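Chicken DT40 Tdp1-/- cells complemented with human TDP1, 400 cells/well, exposed to compounds plus 20 nM camptothecin for at least 48 h at 37 C; viability read as ATP content by CellTiter-Glo luminescence.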
TDP1 block = blocks human tyrosyl-DNA phosphodiesterase 1; Q9NUW8; recombinant TDP1, AlphaScreen DNA substrate cleavage; Potency, µM (top dose mostly 130 µM), for the others: at the top dose activity change, negative = inhibition, hits mostly inhibitors; 0.28% of 350,000 active; AID 485290; also: nearly all actives have a fitted effect of over 40% in size
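Signal: AlphaScreen proximity between streptavidin donor and anti-FITC acceptor beads on intact substrate. Reaction: Tdp1 1 nM, substrate 15 nM final, 5 min RT after 15 min compound preincubation.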
RORg inh = ROR gamma (mouse) transcription inhibition. Potency, µM (titrated, usually from 53.6 µM), for inactives: top-dose activity change, negative = inhibition, actives largely listed as inhibitors. Drosophila S2 Gal4-RORgamma UAS-luciferase reporter, 20 h. P51450. 5.4% of 310,000 active; also: nearly all actives have a fitted effect of over 60% in size
Target sequence (P51450 whole entry, looked up, the tested form may be a part): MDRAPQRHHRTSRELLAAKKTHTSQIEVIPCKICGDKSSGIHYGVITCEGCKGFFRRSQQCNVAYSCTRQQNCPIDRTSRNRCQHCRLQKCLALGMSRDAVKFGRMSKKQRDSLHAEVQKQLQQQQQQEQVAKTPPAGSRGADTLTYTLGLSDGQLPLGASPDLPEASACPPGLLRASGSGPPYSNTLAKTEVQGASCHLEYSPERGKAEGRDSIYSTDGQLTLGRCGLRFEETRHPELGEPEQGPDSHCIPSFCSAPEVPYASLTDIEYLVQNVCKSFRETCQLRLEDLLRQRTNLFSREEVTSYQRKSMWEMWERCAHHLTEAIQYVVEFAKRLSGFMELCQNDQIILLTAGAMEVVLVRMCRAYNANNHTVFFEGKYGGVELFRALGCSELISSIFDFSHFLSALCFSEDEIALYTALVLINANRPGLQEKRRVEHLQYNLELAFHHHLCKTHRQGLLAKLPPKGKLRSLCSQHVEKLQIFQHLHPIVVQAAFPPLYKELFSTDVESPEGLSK
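Using a luciferase readout, inhibitors were identified by reduced reporter activity in Drosophila cells coexpressing a copper-inducible Gal4–ROR gamma fusion and UAS-driven Photinus luciferase, incubated 20 hr after 700 uM copper sulfate.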
Gal4-VP16 FLuc = counter-screen for ROR gamma inhibitors: Gal4-VP16 reporter; Drosophila S2 Gal4-VP16 UAS-luciferase, luminescence, 20 h; Potency, µM (highest dose often 53.6 µM), for inactives: at the top dose activity, negative = inhibition, usual class: inhibitors; 3.5% of 310,000 active; AID 2546;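 also: Gal4-VP16 expression switched on by copper sulfate through the metallothionein promoter; nearly all actives have a fitted effect of over 50% in size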
Numbers without * were called inactive; [ ] = remark or other dose. Calls follow the shape of the dose curve; as a rule, active = well fitted curve in the direction sought with a large enough effect; inconclusive = small, poorly fitted or top-dose-only effect, or another doubt; inactive = no such curve, though single readings can be large; an effect the other way counts as inactive or inconclusive. % is scaled to controls: 0 for no effect and ±100 for the full control effect; potency is read from the fitted curve at half-maximal effect.

Cc1ccc(C(=O)OCC(=O)N2c3ccccc3NC(=O)C2(C)C)cc1S(=O)(=O)N1CCCCC1 was read as DT40 TDP1 no CPT 15µM*, TDP1 cell CPT inconclusive and TDP1 block -7%.
COC(=O)c1sccc1NC(=O)COc1ccc(Cl)cc1Cl was read as DT40 TDP1 no CPT -10%, TDP1 cell CPT -5%, TDP1 block 2%, RORg inh 8% and Gal4-VP16 FLuc -16%.
For COc1ccc(N2CCN(C(=O)c3cc4c(=O)n(Cc5ccco5)ccc4nc3C)CC2)cc1 the results were DT40 TDP1 no CPT inconclusive, TDP1 cell CPT inconclusive and TDP1 block 6%.
`O=C(Nc1cccc(F)c1)/C(=C\c1ccco1)NC(=O)c1ccco1` gave DT40 TDP1 no CPT 4%, TDP1 cell CPT -14%, TDP1 block -3%, RORg inh -5% and Gal4-VP16 FLuc -3%.
For O=C(N=Nc1c(O)[nH]c2ccccc12)c1ccco1 the results were DT40 TDP1 no CPT 16µM*, TDP1 cell CPT inconclusive, TDP1 block 1%, RORg inh inconclusive and Gal4-VP16 FLuc inconclusive.
Screening COc1cc(C(=O)NNC(=S)NC(=O)c2ccc(F)cc2)cc(OC)c1OC returned DT40 TDP1 no CPT inconclusive, TDP1 cell CPT 29µM*, TDP1 block 3%, RORg inh inconclusive and Gal4-VP16 FLuc inconclusive.
Screening CCC(C(=O)NCc1cccc(C)c1)n1nc(C)c2c(C)n(-c3ccccc3)nc2c1=O (stereo not drawn) returned DT40 TDP1 no CPT inconclusive, TDP1 cell CPT inconclusive, TDP1 block 4%, RORg inh -14% and Gal4-VP16 FLuc -3%.
For N#Cc1cc2cc3c(cc2nc1SCC(=O)N1CCCC1)OCCO3 the results were DT40 TDP1 no CPT -11%, TDP1 cell CPT -22%, TDP1 block 0%[0.0935 µM], RORg inh -4% and Gal4-VP16 FLuc 10%.
`O=C(N/N=C\C=C\c1ccc(Br)cc1)c1ccc2c(c1)OCO2` gave DT40 TDP1 no CPT -6%, TDP1 cell CPT inconclusive, RORg inh 13µM* and Gal4-VP16 FLuc 4.5µM*.
For COc1cccc(-c2cncnc2NCc2cccc(C)c2)c1 the results were DT40 TDP1 no CPT 23µM*, TDP1 cell CPT inconclusive, RORg inh -27% and Gal4-VP16 FLuc -2%.
`COc1ccc(CCNC(=O)CCc2ccccc2)cc1OC` gave DT40 TDP1 no CPT -26% and TDP1 cell CPT 3%.
Screening CCOC(=O)N1CCC2(CC1)C(C#N)=C(N)Oc1n[nH]c(C)c12 returned DT40 TDP1 no CPT -4%, TDP1 cell CPT -18%, TDP1 block 7%, RORg inh 2% and Gal4-VP16 FLuc 14%.
For C/C(=N/Nc1ccccc1[N+](=O)[O-])c1ccc([N+](=O)[O-])cc1 the results were DT40 TDP1 no CPT inconclusive, TDP1 cell CPT -8%, RORg inh 7% and Gal4-VP16 FLuc -1%.
For O=C(COC(=O)c1ccc(O)cc1)c1ccc(S(=O)(=O)N2CCCCC2)cc1 the results were DT40 TDP1 no CPT -11%, TDP1 cell CPT -29% and TDP1 block 4%.
For Cc1cc(NS(=O)(=O)c2ccc(NC(=O)C(C(C)C)N3C(=O)c4ccccc4C3=O)cc2)nc(C)n1 (stereo not drawn) the results were DT40 TDP1 no CPT 1%, TDP1 cell CPT -5%, TDP1 block -3%, RORg inh 3% and Gal4-VP16 FLuc -10%.
Screening O=C(Nc1cc(S(=O)(=O)N2CCCCC2)ccc1N1CCCCC1)C1CC1 returned DT40 TDP1 no CPT 16µM*, TDP1 cell CPT -93%, TDP1 block 4%, RORg inh -16% and Gal4-VP16 FLuc -8%.
Screening COc1ccc(NC(=O)CCNS(=O)(=O)c2ccc(Cl)c([N+](=O)[O-])c2)cc1S(N)(=O)=O returned DT40 TDP1 no CPT -12%, TDP1 cell CPT 0%, TDP1 block 2%[0.0935 µM], RORg inh 39% and Gal4-VP16 FLuc 20%.
`COc1ccc(CCNC(=O)CCc2c(C)nc3cc(-c4ccccc4)nn3c2C)cc1OC` gave DT40 TDP1 no CPT 26µM*, TDP1 cell CPT 16µM* and TDP1 block 3%.
For O=C(COC(=O)c1ccc(Cl)nc1)Nc1ccc2ccccc2c1 the results were DT40 TDP1 no CPT -3%, TDP1 cell CPT 3% and TDP1 block -2%.
For COc1cc(-c2cc(C(=O)Nc3nc4ccccc4s3)c3ccccc3n2)cc(OC)c1OC the results were DT40 TDP1 no CPT 6.5µM*, TDP1 cell CPT 7.3µM*, TDP1 block 3%, RORg inh -11% and Gal4-VP16 FLuc 3%.
`Nc1nc2c(ncn2[C@@H]2O[C@H](CNC(=O)[C@H](N)C3CCCCC3)[C@@H](O)[C@H]2O)c(=O)[nH]1` gave DT40 TDP1 no CPT -3% and TDP1 cell CPT -16%.
Cc1cc(=O)n2nc(N(C)CC(=O)NCc3cccc(Br)c3)sc2n1 was read as DT40 TDP1 no CPT -12%, TDP1 cell CPT -26% and TDP1 block -3%.
For C[C@@H]1CCCCO[C@H](CN(C)Cc2ccc(C(F)(F)F)cc2)[C@H](C)CN([C@@H](C)CO)C(=O)c2cc(NC(=O)Cc3ccccc3)ccc2O1 the results were DT40 TDP1 no CPT 15µM* and TDP1 cell CPT 12µM*.
Cc1ccc(/C(N)=N/OC(=O)c2cccs2)cc1 was read as DT40 TDP1 no CPT 21µM*, TDP1 cell CPT 23µM*, TDP1 block 0%, RORg inh inconclusive and Gal4-VP16 FLuc inconclusive.
Cc1nc(S/C(=C\c2ccc(-c3ccc(C(=O)O)c(Cl)c3)o2)C(=O)O)n[nH]1 was read as DT40 TDP1 no CPT -19%, TDP1 cell CPT -8%, TDP1 block 3.2µM*, RORg inh 11% and Gal4-VP16 FLuc -2%.
CCCCN(CCCC)c1ncnc2c1cnn2-c1cccc(C)c1 was read as DT40 TDP1 no CPT inconclusive, TDP1 cell CPT inconclusive and TDP1 block -6%.
`Cc1nn(-c2ccccc2)c(C)c1S(=O)(=O)O` gave DT40 TDP1 no CPT 31%, TDP1 cell CPT -28%, TDP1 block 25µM*, RORg inh -16% and Gal4-VP16 FLuc -8%.
For CCOC(=O)C1=C(Nc2ccccc2)CC(C)(O)C(C(=O)OCC)C1c1ccc(Br)cc1 (stereo not drawn) the results were DT40 TDP1 no CPT 16µM*, TDP1 cell CPT inconclusive, TDP1 block 8%, RORg inh inconclusive and Gal4-VP16 FLuc -3%.
For CCOc1ccc(S(=O)(=O)NCc2ccccn2)cc1NC(=O)c1ccccc1 the results were DT40 TDP1 no CPT 1.3µM*, TDP1 cell CPT 1.3µM* and TDP1 block 0%.
For CCOc1ccc(Nc2nc(N)c3ccccc3n2)cc1 the results were DT40 TDP1 no CPT inconclusive, TDP1 cell CPT 7.3µM*, RORg inh 7.1µM* and Gal4-VP16 FLuc inconclusive.
